# Assay results taken from the supplement of paper PMC7156485.
# ± gives the standard deviation of the averaged measurements.
# Tests used:
# Conditions in all cases: concentration: 10 µM; 24 h
# [1] = test system: HCC1569; assay: cell number relative to DMSO (% of DMSO); higher = more cells (less growth inhibition / toxicity)
# Summary of the method: (§1)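 HCC1569 and TDF cells (800 per well, 384-well plates, RPMI with 10% FBS) were treated with compounds at 10 µM for 24 h at 37 °C, in triplicate. Cells were fixed in 3.7% formaldehyde and stained with a rabbit anti-H1.0 antibody, an AlexaFluor 647 secondary and DAPI; six fields per well were imaged at ×10. H1.0 nuclear intensity or cell number is expressed as percent of the plate DMSO control, taking the median of replicates. HCC1569 values were smoothed for positional effects.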
# [2] = test system: TDF; assay: as above
# Summary of the method: as §1
# [3] = test system: TDF; assay: H1.0 immunofluorescence intensity relative to DMSO (% of DMSO); higher = stronger H1.0 induction, active = 120 or more
# Summary of the method: as §1
# [4] = test system: HCC1569; assay: H1.0 immunofluorescence intensity relative to DMSO (% of DMSO); higher = stronger H1.0 induction, active = 140 or more
# Summary of the method: as §1
# 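For H1.0 immunofluorescence intensity relative to DMSO in this document: TDF is a line of transformed human dermal fibroblasts of mesenchymal origin.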
# 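For cell number relative to DMSO in this document: TDF denotes transformed human dermal fibroblasts of mesenchymal origin.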
compound,measurement,setting,value
CC(C)CN(C)c1nc(N)c(C(=O)N=C(N)N)nc1Cl [5-(N-Methyl-N-isobutyl)amiloride],cell number,[1],100
same,cell number,[2],92.3
same,H1.0 immunofluorescence intensity,[3],106 (inactive)
same,H1.0 immunofluorescence intensity,[4],101 (inactive)
CC(C)C(NC(=O)OCc1ccccc1)C(=O)NC(C=O)Cc1ccccc1 (configuration not stated),cell number,[1],99.5
same,cell number,[2],96.2
same,H1.0 immunofluorescence intensity,[3],103 (inactive)
same,H1.0 immunofluorescence intensity,[4],102 (inactive)
COC(=O)C(Cc1ccc(OCCn2c(=O)sc3cc(C(=O)c4ccccc4)ccc32)cc1)C(=O)OC,cell number,[1],102
same,cell number,[2],91.8
same,H1.0 immunofluorescence intensity,[3],93.3 (inactive)
same,H1.0 immunofluorescence intensity,[4],105 (inactive)
Cl.c1ccc2nc(C3=NCCN3)ccc2c1 [BU224 hydrochloride],cell number,[1],101
same,cell number,[2],110
same,H1.0 immunofluorescence intensity,[3],95 (inactive)
same,H1.0 immunofluorescence intensity,[4],100 (inactive)
Cl.N=c1ccn2c(n1)OC1C(O)C(CO)OC12 (configuration not stated) [Ancitabine hydrochloride],cell number,[1],73.5
same,cell number,[2],50.3
same,H1.0 immunofluorescence intensity,[3],109 (inactive)
same,H1.0 immunofluorescence intensity,[4],92 (inactive)
O=C1c2cccc(O)c2C(=O)c2c(O)cc(CO)cc21 [Aloe-emodine],cell number,[1],95.7
same,cell number,[2],89.9
same,H1.0 immunofluorescence intensity,[3],97.3 (inactive)
same,H1.0 immunofluorescence intensity,[4],99.5 (inactive)
"CCCCCC(=O)c1c(O)c(Cl)c(OC)c(Cl)c1O [1-(3,5-dichloro-2,6-dihydroxy-4-methoxyphenyl)-1-hexanone]",cell number,[1],93.6
same,cell number,[2],90
same,H1.0 immunofluorescence intensity,[3],101 (inactive)
same,H1.0 immunofluorescence intensity,[4],120 (inactive)
CC(C)c1cc(C(C)C)c(CC(=O)NS(=O)(=O)Oc2c(C(C)C)cccc2C(C)C)c(C(C)C)c1,cell number,[1],94.4
same,cell number,[2],103
same,H1.0 immunofluorescence intensity,[3],89.8 (inactive)
same,H1.0 immunofluorescence intensity,[4],110 (inactive)
CCC1OC(=O)C(C)C(OC2CC(C)(OC)C(O)C(C)O2)C(C)C(OC2OC(C)CC(N(C)C)C2O)C(C)(O)CC(C)CN(C)C(C)C(O)C1(C)O (configuration not stated) [Azithromycin],cell number,[1],106
same,cell number,[2],109
same,H1.0 immunofluorescence intensity,[3],91.2 (inactive)
same,H1.0 immunofluorescence intensity,[4],105 (inactive)
CC(COc1ccccc1)N(CCCl)Cc1ccccc1.Cl (configuration not stated) [Phenoxybenzamine hydrochloride],cell number,[1],71.6
same,cell number,[2],69.5
same,H1.0 immunofluorescence intensity,[3],105 (inactive)
same,H1.0 immunofluorescence intensity,[4],107 (inactive)
CN1CCN(c2nc3cc(C(F)(F)F)ccc3n3cccc23)CC1.O=C(O)C=CC(=O)O,cell number,[1],99.3
same,cell number,[2],104
same,H1.0 immunofluorescence intensity,[3],103 (inactive)
same,H1.0 immunofluorescence intensity,[4],113 (inactive)
O=C(Nc1cccc(Nc2cc(Nc3cccc(C(F)(F)F)c3)ncn2)c1)C1CC1 [EGFR Inhibitor],cell number,[1],54.7
same,cell number,[2],8.22
same,H1.0 immunofluorescence intensity,[3],178 (active)
same,H1.0 immunofluorescence intensity,[4],186 (active)
"CN1C(=O)CCC1c1cccnc1 (single isomer, unassigned; (-)) [(-)-Cotinine]",cell number,[1],102 ± 1.1
same,cell number,[2],112 ± 5.4
same,H1.0 immunofluorescence intensity,[3],93.5 (inactive)
same,H1.0 immunofluorescence intensity,[4],93 (inactive)
"N#Cc1cccc(-c2c[nH]c3ncnc(N4CCOCC4)c23)c1 [3-(4-morpholino-7H-pyrrolo[2,3-d]pyrimidin-5-yl)benzonitrile]",cell number,[1],107
same,cell number,[2],110
same,H1.0 immunofluorescence intensity,[3],86.3 (inactive)
same,H1.0 immunofluorescence intensity,[4],80.8 (inactive)
"CCCCCCCCCCCCCC=CC(O)C(CO)N(C)C (configuration not stated) [N,N-Dimethylsphingosine]",cell number,[1],110
same,cell number,[2],90.2
same,H1.0 immunofluorescence intensity,[3],101 (inactive)
same,H1.0 immunofluorescence intensity,[4],101 (inactive)
CC(N)=NCCC[C@H](N)C(=O)O.Cl [L-N5-(1-Iminoethyl)ornithine hydrochloride],cell number,[1],101
same,cell number,[2],108
same,H1.0 immunofluorescence intensity,[3],92.8 (inactive)
same,H1.0 immunofluorescence intensity,[4],93.3 (inactive)
CC(=O)O/N=C1\C(=O)N(Cc2cc(Cl)ccc2Cl)c2ccc(Cl)cc21,cell number,[1],99.5
same,cell number,[2],107
same,H1.0 immunofluorescence intensity,[3],97.2 (inactive)
same,H1.0 immunofluorescence intensity,[4],99.5 (inactive)
O=C(O)c1cccnc1C(=O)O [Quinolinic acid],cell number,[1],106
same,cell number,[2],102
same,H1.0 immunofluorescence intensity,[3],90.7 (inactive)
same,H1.0 immunofluorescence intensity,[4],99.9 (inactive)
COc1cc(/C=C/C(=O)O)ccc1O [Ferulic acid],cell number,[1],102
same,cell number,[2],97.3
same,H1.0 immunofluorescence intensity,[3],101 (inactive)
same,H1.0 immunofluorescence intensity,[4],92.2 (inactive)
CC(C)(C)c1nc2c3cc[nH]c(=O)c3c3cc(F)ccc3c2[nH]1,cell number,[1],110
same,cell number,[2],103
same,H1.0 immunofluorescence intensity,[3],87 (inactive)
same,H1.0 immunofluorescence intensity,[4],101 (inactive)
N=C(N)c1ccc(OCCCCCOc2ccc(C(=N)N)cc2)cc1 [Pentamidine],cell number,[1],101
same,cell number,[2],104
same,H1.0 immunofluorescence intensity,[3],92.3 (inactive)
same,H1.0 immunofluorescence intensity,[4],113 (inactive)
COc1ccccc1O [Guaiacol],cell number,[1],103
same,cell number,[2],107
same,H1.0 immunofluorescence intensity,[3],92.7 (inactive)
same,H1.0 immunofluorescence intensity,[4],107 (inactive)
O=C(NCCO[N+](=O)[O-])c1cccnc1 [Nicorandil],cell number,[1],102
same,cell number,[2],96.3
same,H1.0 immunofluorescence intensity,[3],91.5 (inactive)
same,H1.0 immunofluorescence intensity,[4],107 (inactive)
